Sampled rows, rich in hits. Any-hit rate of the full collection: about 10%.
Six1-Eya2 blk = inhibitors of human Six1/Eya2 interaction; Q15475+O00167; AlphaScreen GST-Six1/His-Eya2 binding, biochemical; active compounds read low; activity change, % (concentration not given with the values); 360,000 compounds, 0.56% hits; AID 651725; in the data active = activity change below about -65%; inconclusive = mostly about -30% to -63%; note: % is set by controls: 0 for no effect and ±100 for the full control effect
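Compounds are tested against tagged Six1 and Eya2 proteins bridged by glutathione donor and nickel acceptor beads; after a one-hour incubation at 37 °C without light, AlphaScreen emission is recorded.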
JMJD2A Tudor = inhibitors of human JMJD2A Tudor domain; AlphaScreen JMJD2A-Tudor / H3K4me3 peptide binding; Potency, µM (series often up to 114 µM), without a hit: top-dose activity change, negative = inhibition, actives largely listed as inhibitors; 390,000 compounds, 4.4% hits; note: potency is the fitted concentration of half-maximal effect; % is set by controls: 0 for no effect and ±100 for the full control effect; nearly all actives have a fitted effect of over 50% in size
Target sequence (O75164 whole entry, looked up, the tested form may be a part): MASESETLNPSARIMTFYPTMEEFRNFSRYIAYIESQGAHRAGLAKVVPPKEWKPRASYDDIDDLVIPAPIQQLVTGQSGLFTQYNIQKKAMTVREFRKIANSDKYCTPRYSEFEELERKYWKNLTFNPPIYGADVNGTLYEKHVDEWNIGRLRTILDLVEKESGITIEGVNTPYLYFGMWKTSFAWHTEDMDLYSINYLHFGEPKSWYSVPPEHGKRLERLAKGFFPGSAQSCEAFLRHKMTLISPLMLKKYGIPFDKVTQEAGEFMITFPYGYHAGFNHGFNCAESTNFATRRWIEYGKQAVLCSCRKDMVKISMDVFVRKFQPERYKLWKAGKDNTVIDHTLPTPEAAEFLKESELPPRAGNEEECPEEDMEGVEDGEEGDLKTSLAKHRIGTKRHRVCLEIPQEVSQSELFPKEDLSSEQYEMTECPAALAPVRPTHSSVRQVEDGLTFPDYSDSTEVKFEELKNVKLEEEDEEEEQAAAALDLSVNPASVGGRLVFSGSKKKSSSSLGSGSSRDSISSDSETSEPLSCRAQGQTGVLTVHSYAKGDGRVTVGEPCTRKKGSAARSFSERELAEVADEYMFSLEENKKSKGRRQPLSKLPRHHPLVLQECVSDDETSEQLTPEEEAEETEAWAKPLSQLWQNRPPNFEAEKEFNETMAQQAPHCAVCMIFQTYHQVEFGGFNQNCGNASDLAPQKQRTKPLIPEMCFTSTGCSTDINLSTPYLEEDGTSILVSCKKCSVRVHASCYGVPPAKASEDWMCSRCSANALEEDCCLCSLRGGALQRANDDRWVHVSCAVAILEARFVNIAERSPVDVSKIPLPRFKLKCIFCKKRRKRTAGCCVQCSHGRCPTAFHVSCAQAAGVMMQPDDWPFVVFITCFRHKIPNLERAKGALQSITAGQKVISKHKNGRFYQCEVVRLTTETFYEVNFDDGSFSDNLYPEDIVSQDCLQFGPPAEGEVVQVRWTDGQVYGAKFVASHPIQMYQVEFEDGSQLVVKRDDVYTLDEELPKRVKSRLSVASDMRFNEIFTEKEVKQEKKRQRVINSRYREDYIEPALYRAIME
CtBP-E1A blk = inhibitors of CtBP/E1A interaction. AlphaScreen GST-E1A/His-CtBP binding, 1536-well; active compounds read low. activity change, % (no concentration beside the values). 340,000 compounds, 0.49% hits. AID 651724; in the data active = activity change below about -65%; inconclusive = mostly about -30% to -63%; note: % is set by controls: 0 for no effect and ±100 for the full control effect
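AlphaScreen with 125 nM GST-E1A and 125 nM His-CtBP (5X stocks) in Tris pH 8.0, 300 mM NaCl, BSA, Tween 20, TCEP. Compounds preincubated 2 h at 37 deg C, then glutathione donor/nickel acceptor beads added for 1 h at 37 deg C in dark.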
G9a inh = G9a (human) methyltransferase inhibition; G9a H3K9 monomethylation, AlphaScreen, 2 h; 350,000 compounds, 8.8% hits; AID 504332; Q96KQ7; Potency, µM (top dose mostly 102 µM), for the others: at the top dose activity, negative = inhibition, usual class: inhibitors; note: potency is the fitted concentration of half-maximal effect; % is set by controls: 0 for no effect and ±100 for the full control effect; nearly all actives have a fitted effect of over 75% in size
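Enzyme 20 nM + cpd, 15 min RT; add b-H3K9 pep 500 nM / SAM 20 uM; 2 h RT; anti-H3K9me1 Ab 0.5 ug/mL + SA donor / anti-rabbit acceptor beads 20 ug/mL each, 10 min; AlphaScreen read.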
BAZ2B inh = inhibitors of human BAZ2B bromodomain. Q9UIF8. AlphaScreen BAZ2B-H3K14Ac peptide displacement. Potency, µM (series often up to 114 µM), for inactives: at the highest dose activity change, negative = inhibition, most hits filed as inhibitors. 360,000 compounds, 4.4% hits. AID 504333; note: potency is the fitted concentration of half-maximal effect; % is set by controls: 0 for no effect and ±100 for the full control effect; nearly all actives have a fitted effect of over 60% in size
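BAZ2B 50 nM plus b-H3(5-23)K14Ac 50 nM, PBS pH 7.4/0.01% Tween-20, 30 min RT; compound added (max 110 uM), 30 min RT; streptavidin donor/Ni-chelate acceptor beads 10 ug/mL final, 20 min dark; AlphaScreen read.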
HP1b chromo inh = HP1-beta chromodomain-methylated histone interaction inhibition; AlphaScreen HP1-beta / biotin-H3K9me3 peptide binding; Potency, µM (series often up to 114 µM), for the others: at the top dose activity change, negative = inhibition, usual class: inhibitors; 390,000 compounds, 0.56% hits; AID 540317; note: potency is the fitted concentration of half-maximal effect; nearly all actives have a fitted effect of over 70% in size
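Compound inhibition of the preformed complex between 50 nM HP1-beta and 50 nM biotinylated H3K9me3 peptide was read by AlphaScreen. Buffer was PBS pH 7.4 with 0.01% Tween-20. Incubations ran 30 min at room temperature, with 10 ug/mL donor/acceptor beads.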
* hit, by the source's call; ? = inconclusive; · = not tested or not shown; [ ] = another dose, or the depositor's remark. Unless noted, calls come from the whole dose curve; as a rule, active = well fitted inhibition curve with a large enough effect; inconclusive = small, poorly fitted or top-dose-only effect; inactive = no such curve, though single readings can be large or run the other way.

SMILES	Six1-Eya2 blk	JMJD2A Tudor	CtBP-E1A blk	G9a inh	BAZ2B inh	HP1b chromo inh
CC1CCN(S(=O)(=O)c2ccc3c(c2)oc(=O)n3CC(=O)NC(C)c2ccccc2)CC1 (centres undefined)	·	-25%	·	?	-26%	17%
COc1ccc(N(C(=O)c2cccc(C)c2)S(=O)(=O)c2ccc3c(c2)n(C)c(=O)n3C)cc1	·	-24%	·	?	?	-1%
CCN(CC)CCC(c1ccc(N(C)C)cc1)c1c(OC)cc(OC)c2ccc(=O)oc12 (centres undefined)	-29	45µM*	-20	?	40µM*	-27%
Cc1ccc2cc(/C=N/NC(=O)c3ccc(F)cc3)c(Cl)nc2c1	0	-20%	3	67%[59 µM]	-8%	13%
COC(=O)CCC(=O)OC1(C)C(=O)C2=CN(CCCCO)C(c3ccc(OC)cc3)=CC2=C(Br)C1=O (centres undefined)	·	·	·	35µM*	?	·
CCN(CC)c1ccc(NC(=O)CN(C)Cc2cccs2)cc1	?	40µM*	?	8.9µM*	32µM*	45µM*
CCn1c(-c2ccc(S(=O)(=O)N3CCOCC3)cc2)csc1=Nc1ccc(C)c(Cl)c1	·	-16%	·	3%[12.7 µM]	-6%	-1%
Cc1nn(-c2ccccc2)c2c1C(c1cccs1)C(C#N)=C(N)O2 (centres undefined)	-12	56µM*	-6	35µM*	40µM*	50µM*
Cc1c2cccn2cc[n+]1C	9	45µM*	-1	14µM*	-2%	4%
O=C(CCN1CCCCO1)N1CCCC(Nc2ccc(F)c(F)c2)C1 (centres undefined)	3	-14%	15	28%	-2%	27%
COc1ccc(OC)c(N(C(=O)c2snc(C(N)=O)c2N)C(C(=O)NCc2ccccc2)c2ccc(O)cc2)c1 (centres undefined)	1	-24%	-30	-40%	-21%	-8%
CCOC(=O)C1=C(CN2CCC(C(=O)OCC)CC2)NC(=O)NC1c1ccc(Cl)cc1 (centres undefined)	·	-34%	·	-42%[59 µM]	·	16%
COc1cc(C2Nc3ccccc3C(=O)N2Cc2ccco2)cc(OC)c1OC (centres undefined)	·	-34%	·	·	·	9%
COc1cccc(/C=N/NC(=O)c2ccc(=O)[nH]n2)c1O	-79*	79µM*	·	-4%	50µM*	49%
COc1cc(OC)c(OC)cc1CN1CCN(C(=O)CC(C)C)CC1	4	1.6µM*	3	18µM*	?	?
Cc1cc(C)cc(C(=O)N/N=C/c2ccoc2)c1	8	-13%	6	45%	-1%	21%
COc1ccc(C2=Nn3c(nnc3-c3cccc(OC)c3OC)SC2)cc1	·	-24%	·	·	·	·
COc1ccc(NC(=O)CN(C)C(=O)CCCc2c[nH]c3ccccc23)cc1	-20	?	-2	45µM*	?	-5%
CCN(CC)CCC(c1ccc(N(C)C)cc1)c1c(OC)cc(OC)c2c1OC(=O)CC2c1ccc(N(C)C)cc1 (centres undefined)	·	13µM*	·	·	·	14µM*
Cc1nn(Cc2ccc(F)cc2)c(C)c1NC(=O)c1cc(-c2ccco2)on1	0	-11%	-3	56µM*	-32%	8%
O=c1c(S(=O)(=O)c2ccccc2)cn(Cc2ccc(F)cc2)c2cc(N3CCOCC3)c(F)cc12	·	-3%	·	-2%[59 µM]	-2%	25%
CS(=O)(=O)Nc1ccc(N2CCN(c3ccc(C(F)(F)F)cn3)CC2)nc1	0	-8%	-2	15%	-2%	38%
CCN1CCN(C(=O)/C(=C/c2ccco2)NC(=O)c2ccccc2)CC1	8	11%	0	?	1%	21%
COc1ccc(C(CC(=O)N2CCCC(C)C2)c2c(OC)cc(OC)c3c(-c4ccccc4)cc(=O)oc23)cc1 (centres undefined)	-16	45µM*	-4	17%[12.7 µM]	45µM*	-10%

Bioassay records (PubChem BioAssay)
